Source: PubChem (National Center for Advancing Translational Sciences (NCATS))
SNCA viab count = cell viability loss counter-screen; actives 0.12% (n = 150,000); AID 1671193; HEK-293-SNCA-luc viability, GF-AFC fluorescence, 24 h; Potency, µM (top dose mostly 57.1 µM), for inactives: at the top dose activity change, negative = cytotoxicity, actives largely listed as cytotoxic;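 also: potency is read from the fitted curve at half-maximal effect; 0% = DMSO-treated cells and -100% = medium-only wells without cells; nearly all actives have a fitted effect of over 30% in size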
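Cytotoxicity counterscreen: after 24 h compound treatment of genome-edited SNCA-luciferase HEK-293 cells, live-cell protease substrate GF-AFC read by fluorescence after 30 min; activity scaled between DMSO (0%) and medium-only (-100%), curves Hill-fitted.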
KDM5B inh = blocks human KDM5B histone demethylase activity | Q9UGL1 | actives 2.6% (n = 220,000) | Potency, µM (series often up to 57.7 µM), usual class: inhibitors | KDM5B demethylase, FDH-coupled NADH fluorescence (FDH is formaldehyde dehydrogenase) | AID 1347165; also: potency is read from the fitted curve at half-maximal effect; 0% is about no effect; nearly all actives have a fitted effect of over 70% in size
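Here, H3K4me3 peptide (12.5 µM in substrate mix) is demethylated by KDM5BΔAP, 200 nM final, after 10 min compound exposure. Formaldehyde product is coupled through FDH (0.25 U/mL in mix) to NADH fluorescence; 30-min ΔRFU feeds dose-response curves.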
IP6K1 inh = blocks human inositol hexakisphosphate kinase 1. AID 1645851. actives 0.81% (n = 140,000). activity change, % (series mostly up to about 58 µM). IP6K1 kinase, ADP-Glo luminescence, 2 h; stronger effect = lower value. Q92551; in the data active = activity change below about -25%; also: % is scaled to controls: 0 for no effect and ±100 for the full control effect
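ADP-Glo luminescence measures ADP made by human IP6K1 during a 2 h RT reaction with ATP/IP6 (mix at 1.3 mM/130 uM); top library doses 57.5 and 19.1 uM final.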
SNCA expr inh = SNCA gene expression inhibition. HEK-293 SNCA-luciferase knock-in, luminescence, 24 h. actives 0.17% (n = 140,000). Potency, µM (titrated, usually from 57.2 µM), for inactives: at the top dose activity change, negative = inhibition, hits mostly inhibitors;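 also: potency is read from the fitted curve at half-maximal effect; plate controls were DMSO cells for no effect and cell-free wells for full effect; nearly all actives have a fitted effect of over 45% in size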
An asterisk follows results filed as active; i = inactive; ? = inconclusive; nt = no result shown; ! = a repeat was not active; [ ] = dose if it differs, or a comment. The list is not random: actives were taken first. Their share in the collection is about 2.9%. Unless noted, calls follow the shape of the dose curve; as a rule, active = well fitted curve in the direction sought with a large enough effect; inconclusive = small, poorly fitted or top-dose-only effect, or another doubt; inactive = no such curve, though single readings can be large; an effect the other way counts as inactive or inconclusive.

SMILES | SNCA viab count | KDM5B inh | IP6K1 inh | SNCA expr inh
O=c1n(-c2ccc([N+](=O)[O-])cc2)nc2n1CCN(CC1CC1)C2 | -29.8%[87.6 µM] | ? | 8.6 | 144.4%[87.6 µM]
Nc1nc(C2CC(NC(=O)c3csc4c3CCCC4)C2)cc(=O)[nH]1 (centres undefined) | 0.8% | i | 33.3 | 8.9%
CNC(=O)c1cc(C2CC2)nc2onc(C3CCN([S+](=O)([O-])c4ccc(C)cc4)C3)c12 (centres undefined) | nt | nt | -2.4 | nt
CCc1noc(-c2nc(-c3ccccc3F)no2)n1 | 2.0% | i | -19.8 | 43.2%
COc1ccc(-c2nc3cc(C)ccc3cc2CN2CCCC(OC)C2)cc1 (centres undefined) | -11.7% | 25.1µM* | -3.3 | 8.9%
CN1Cc2cccn2CC1CNC(=O)c1cccn1C (centres undefined) | -0.8% | ? | -10.1 | 0.2%
Clc1ccc2nc(-c3nc(C4CCOC4)no3)cn2c1 (centres undefined) | -15.0% | 22.4µM* | 13.3 | 119.1%
Cc1noc2c(-c3cccnc3N(C)C)cc(-c3ccccc3)nc12 | 9.9%[87.6 µM] | 31.6µM* | -19.1 | 12.6%[87.6 µM]
O=C(c1ccsc1)N1CCCC2(C1)Nc1cccnc1NC2=NC1CCCC1 (centres undefined) | 0.6% | 8.91µM* | 12.1 | -23.0%
O=C(NCc1ccc(F)cc1)C1CCN(Cc2ccccc2-c2ccccc2F)CC1 | nt | nt | 14.3 | nt
CC(=O)Nc1ccc(CN2CCC[C@H]2c2nc(-c3ccnc(N4CCC(C(N)=O)CC4)c3)no2)cc1 | 4.4% | 31.6µM* | 12.9 | 14.9%
Cc1ccc(-c2ccc3nnc(CNC(=O)CNC(=O)c4ccccc4)n3n2)cc1 | -4.0% | 31.6µM* | -8.2 | ?
CCOc1ccc(C2Cn3nnc(-c4nc(-c5cccc(C)c5)no4)c3CO2)cc1 (centres undefined) | -13.1% | 20µM* | -14.3 | 25.9%
O=C(NCCc1ccc(Cl)cc1)c1ccc2nnc(C3CCCC3)n2c1 | ? | nt | -6.0 | -18.2%
N#Cc1ccc(CN2CCn3c(nnc3C3CCCNC3)C2)cc1 (centres undefined) | -23.6% | 20µM* | 2.6 | ?
O=C(CC1CCCC1)N1CCC2(CC1)CC(N(Cc1ccc(F)cc1)C1CC1)CCO2 (centres undefined) | -4.2% | i | 2.0 | ?
N#Cc1nc(-c2cccc3ccccc23)oc1N1CCN(Cc2ccccc2)CC1 | nt | i | nt | nt
Cc1nn(C)c2nc(-c3ccccn3)nc(NCC(c3ccco3)N(C)C)c12 (centres undefined) | -12.0% | ? | 15.8 | 30.3%
Cc1noc([C@@H]2CN(C(=O)c3cccc4[nH]ccc34)C[C@H]2CO)n1 | 0.9% | 28.2µM* | 0.6 | 23.1%
C[S+](=O)([O-])N1CC2(CCN(C(=O)CCC(=O)O)C2)Cc2ccccc21 (centres undefined) | 1.5% | 39.8µM* | -1.4 | 24.4%
COc1ccc(Cl)cc1-c1ccc2c(c1)C(=O)N1CC[C@H](NC(=O)c3cccs3)[C@H]1C(=O)N2 | ? | 25.1µM* | -16.7 | ?
c1csc(CN2Cc3[nH]cnc3C[C@H]2c2nc(-c3ccncc3)no2)c1 | 6.4%[87.6 µM] | 28.2µM* | 6.8 | 95.4%[87.6 µM]
O=c1ncn(Cc2ccccc2)c2ccc(-c3ccsc3)nc12 | 2.4%[87.6 µM] | 35.5µM* | 1.9 | 6.2%[87.6 µM]
Cc1ccc(NC(=O)C(Sc2ccc(S(=O)(=O)N3CCOCC3)cn2)c2ccccc2)cc1 (centres undefined) | nt | i | nt | nt
Cc1nn(C)c(C)c1S(=O)(=O)N1CCCC(C(=O)N2CCCn3nc(-c4ccc(F)cc4)cc3C2)C1 (centres undefined) | -29.5% | nt | 5.2 | -11.7%
SMILES | SNCA viab count | KDM5B inh | IP6K1 inh | SNCA expr inh
CN(C)CC(=O)N1CCC2(C1)CN(C)c1ccc(C(=O)NCc3ccccc3)cc12 (centres undefined) | -2.5%[87.6 µM] | 35.5µM* | 7.0 | -1.6%[87.6 µM]
COc1cccc(-c2nc(-c3c(C)noc3C)cc3c2cc(C)n3CCN(C)C)c1OC | -17.6%[87.6 µM] | 39.8µM* | -6.1 | 32.0%[87.6 µM]
Cc1nn(-c2ccccc2)c2c1C(C)N(C1CCCN(C(=O)c3cccnc3)C1)C2=O (centres undefined) | nt | nt | 6.8 | nt
O=c1cc(-c2ccncc2)oc2c(-c3ccccc3O)nccc12 | -19.3%[87.6 µM] | i | -11.1 | -25.8%[87.6 µM]
CCn1cc(CN2CCN(C(=O)CCc3ccccc3)CC2)ccc1=O | 9.3% | 7.08µM* | -1.9 | 11.6%
COc1ccccc1-c1cc(C(=O)NCCc2ccc(Cl)cc2)nc2c1cnn2C | -0.7% | 79.4µM* | -4.9 | 22.5%
O=C(NCCc1ccc(Cl)cc1)c1nc(-c2ccc(Cl)cc2Cl)c2cnccn12 | -0.3% | 56.2µM* | -14.6 | 6.7%
CCCC(=O)NC(C)C(=O)N1CCN(c2ccccn2)CC1 (centres undefined) | 13.3% | 25.1µM* | 6.6 | -7.5%
Cc1ccc(CN2C(=O)C(=O)c3cc(Br)cc(C)c32)cc1 | ? | ? | -8.5 | 22.4µM*
Cc1ccc(-c2nnc([C@H]3CCN(Cc4ncc[nH]4)C3)o2)cc1 | 9.7%[87.6 µM] | 35.5µM* | -9.6 | -6.5%[87.6 µM]
CC(=O)NC1CCN(Cc2cccc(-c3ccc(F)cc3F)c2)CC1 | nt | nt | 9.5 | nt
CN1CCC2(C1)CN(Cc1ccccc1)c1ccc(C(=O)NC3CCC3)cc12 (centres undefined) | -4.6%[87.6 µM] | ? | 0.2 | 9.3%[87.6 µM]
COc1cccc(-c2cc(C(=O)NC(C)C)c3cnn(C)c3n2)c1 | nt | nt | 0.0 | nt
C=CC(=O)Nc1cccc(Oc2nc(Nc3ccc(N4CCN(C)CC4)cc3)ncc2Cl)c1 | 2.99µM*! | nt | 37.1 | 8.5%
Cc1ccc(NC(=O)c2cc3n(n2)CC(c2ccc(Cl)cc2)OC3)cc1 (centres undefined) | 0.7% | 20µM* | 7.4 | -21.3%
CCOc1cc(S(=O)(=O)N2CCN(CCO)CC2)ccc1Br | nt | i | nt | nt
CN1CC(=O)N(c2ccccc2F)Cc2c(NCCc3ccccc3)ncnc21 | -22.2% | ? | -1.9 | -18.9%
CSc1ccc(-c2ccc3c(c2)C(=O)N2CC[C@H](NC(=O)C4CCCC4)[C@H]2C(=O)N3)cc1 | -7.3% | 25.1µM* | 0.1 | 42.1%
O=C(Nc1cnc(-c2cccc(Cl)c2)nc1)c1cc(F)cc(F)c1 | -14.6% | 25.1µM* | 4.4 | 29.2%
CC1=C[C@@H](CNCc2ccccc2)[C@H](C(C)C)C[C@H]1Cc1nc2c(C)cccc2[nH]1 | 35.5µM* | i | -8.6 | ?
CC(C)(C)c1ccc(-c2cc(C[C@H]3CNCC[C@H]3CC(=O)NCc3cccs3)no2)cc1 | 0.4% | i | 4.5 | 12.2%
Cc1cccc(NC(=O)c2oc3ccccc3c2NC(=O)c2nn(-c3ccc(F)cc3)ccc2=O)c1 | nt | i | nt | nt
CS(=O)(=O)N1CCCC(C(=O)NCCc2cccnc2)CCNC(=O)CC1 (centres undefined) | 3.3% | i | -3.4 | -13.2%
COc1ccc(CC(=O)NC2CCN(c3nccc(Nc4ccccc4F)n3)CC2)cc1 | -4.3%[12.5 µM] | nt | -1.2 | 8.9%
NC(=O)c1ccc(-c2ncc3cnc(-c4cccc(F)c4)cn23)cc1 | 2.0%[87.6 µM] | ? | -11.9 | -6.9%[87.6 µM]
O=C1CC2(CCN(c3cncc(C(=O)N4CCCCC4)n3)C2)C(=O)N1 (centres undefined) | -8.7% | 28.2µM* | 15.8 | -0.2%
Cc1c(-c2ccccc2)nc2ccc(Br)cc2c1C(=O)O | nt | i | nt | nt
C=CCNC(=O)c1cccnc1N1CC2CC(C1)[C@H]1CCCC(=O)N1C2 (some centres undefined) | -2.3% | 25.1µM* | 0.6 | 3.5%
